Screening results (PubChem BioAssay)
The full list was thinned out, with hits kept by preference.
Tgondii IFNg: blocks Toxoplasma gondii growth in the presence of IFN-gamma | activity change, negative = inhibition, % (concentration not given with the values) | 69,000 compounds, 3.8% hits | Toxoplasma gondii growth in IFN-gamma-treated host cells; active compounds read low; in the data active = activity change below about -70%, passing the limit was not always enough;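 note: host cells are HeLa cells infected with Toxoplasma gondii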
Numbers without * were called inactive; i = inactive; ! = not active in a repeat.

SMILES | Tgondii IFNg
CC1CN(CC(=O)NCc2ccc3c(c2)OCO3)Cc2cc(Cl)ccc2O1 (stereo not given) | 3
Cc1ccc2c(c1)NC1(CCN(S(=O)(=O)c3ccc(NC(=O)CC(C)C)cc3)CC1)c1cccn1-2 | 26
COCC1c2c(cnn2CC2CC2)CCN1C(=O)Cc1cccc(F)c1 (stereo not given) | -11
C[C@H](CO)N1C[C@H](C)[C@H](CN(C)Cc2ccc(F)cc2)Oc2cc(C#CC(C)(C)O)ccc2S1(=O)=O | 275
CC(C)OC(=O)c1cn(Cc2c(F)cccc2F)c2sc(-c3ccc(NC(=O)C(C)C)cc3)c(CN(C)Cc3ccccc3)c2c1=O | -80*
OCCN1CCN(CCCN2c3ccccc3C=Cc3ccccc32)CC1 | 17
CCO[C@H]1CN(C(=O)N2CCCC2)[C@H]2CCCO[C@@H]12 | -96*
Cc1cc(Br)c2c(c1)c(N=NC(N)=S)c(O)n2C | -31
CC(C(=O)N1CCC(c2cc3ncccc3cn2)CC1)N1C(=O)CSC1=O (stereo not given) | -64
COc1ccc(CNc2n[nH]c(=S)s2)cc1 | 408
CCCCC(=O)O[C@H]1CC[C@H]2[C@@H]3CCc4cc(O)ccc4[C@H]3CC[C@]12C | -35
CCOc1ccc(-c2cnc(-c3nccn3CC)[nH]2)cc1OCC | -81*
Cn1cnnc1Sc1nc2c(c(=O)n(C)c(=O)n2C)n1C | -1
CCOc1ccc(S(=O)(=O)c2ccc(Cl)cc2)cc1 | 16
CCOC(=O)N1CCC2(CC1)N=C(c1ccccc1O)CC(c1cc(Cl)ccc1O)N2 (stereo not given) | -36
S=C(Cc1cccc2c1[nH]c1ccc(Br)cc12)N1CCOCC1 | 12
O=c1oc2ccccc2n1C1CCCN(CC2=Cc3ccccc3OC2)C1 (stereo not given) | 2
CCN1CCOCC12CCN(c1ccc(C#N)cc1)CC2 | 13
CC(C)c1cc(C(=O)Nc2ccc(Cn3cncn3)cc2)cs1 | 107
COC(=O)c1c(NCc2ccc(C(F)(F)F)cc2)c2cc(F)ccc2[nH]c1=O | -65
c1ccc2c(c1)ccn2CCCNC1CCCNC1 (stereo not given) | -3
Cc1ccccc1-c1noc(-c2c(O)c3ccccc3n(C)c2=O)n1 | 0
CCS(=O)(=O)N1CCC2(CC1)OC(=O)C(C)=C2C(=O)NCCc1ccc(OC)c(OC)c1 | 11
Cc1cc(C)n(-c2ccc(CCC(=O)Nc3nc(-c4ccccn4)cs3)cc2)n1 | -98*
COc1ncc(C(=O)Nc2ccc(N3CCCC3)c(F)c2)cn1 | 45
SMILES | Tgondii IFNg
COc1ccc(/C=C/c2nn3c(-c4ccc(OC)c(OC)c4)nnc3s2)cc1 | -101*
O=C(CNC(=O)OCc1ccccc1)NC1CCCCCC1 | 12
COc1ccc(CC2CN(CCCC(F)(F)F)CCO2)cc1 (stereo not given) | 6
COc1cc2nccc(Oc3ccc(NC(=O)Nc4cc(C)on4)c(Cl)c3)c2cc1OC | -81*
NC(=O)c1ccc(-c2nc(-c3ccc4c(c3)OCO4)c(-c3ccccn3)[nH]2)cc1 | -62
O=C(NCCc1csc(-c2ccc(C(F)(F)F)cc2)n1)C(=O)Nc1ccccc1F | 21
COc1ccc2c3c(n(C)c2c1)[C@@H](CO)N(Cc1nccs1)CC31CCN(C(=O)CN(C)C)CC1 | 5
Cc1oc(-c2ccc(C(=O)NCCC3=CCCCC3)cc2)nc1CN1CCN(c2ccccc2)CC1 | -50
c1ccc(-c2ncn(CCCCN3CCCC3)c2-c2cccnc2)cc1 | -5
C=CCNc1nnc(SCC(=O)N2N=CCC2c2ccccc2)s1 (stereo not given) | 20
Fc1ccccc1-n1cc(-c2ccnc(NCc3ccon3)n2)cn1 | -76*
CC1CCC(NC(=O)CN2C(=O)CCc3cc(S(=O)(=O)N4CCCC4)ccc32)CC1 (stereo not given) | 25
CS(=O)(=O)c1ccc(C(=O)Nc2ccccc2Cl)cc1 | 23
CC(=O)Nc1ccc(Cl)c(C(=O)NCC(O)c2ccccc2)c1 (stereo not given) | 67
CCOc1ccc(CNC(=O)Cn2ncc3c(N4CCC(C)CC4)ncnc32)cc1OCC | 189
C/C=C/c1ccc2c(c1)O[C@H](CN(C)C(=O)Nc1ccc(OC)cc1)[C@H](C)CN([C@@H](C)CO)S2(=O)=O | i
Fc1ccc(-c2nc3n(c2-c2ccncc2)CCS3)cc1 | -78*
Cc1ccc(NC(=O)CN2CCN(Cc3ccccc3)CC2)cc1Cl | -24
C[C@H](CO)N1C[C@H](C)[C@@H](CN(C)Cc2ccc(F)cc2)Oc2cc(C#CC(C)(C)O)ccc2S1(=O)=O | -95*
NC(N)=N/N=C/c1c(Cl)cccc1Cl | -4
CO[C@H]1CN(C)C(=O)c2cc(NC(=O)C3CC3)ccc2OC[C@H](C)N(Cc2cc(F)ccc2F)C[C@@H]1C | -72*
CCOc1cccc(C2c3[nH]c4ccccc4c3CCN2C(=O)CCC2CCCC2)c1 (stereo not given) | 125
Clc1ccc(OCc2noc(-c3ccccc3)n2)c(Cl)c1 | 401
CN(c1cncc(C(=O)N2CCN(c3ccccc3)CC2)c1)S(=O)(=O)c1ccccc1 | 43
CSc1ccc(CCNC(=O)c2nc(N3CCOCC3)c3ccccc3n2)cc1 | -58
SMILES | Tgondii IFNg
CCn1ccnc1CC1COc2ccccc2O1 (stereo not given) | -18
CC(=O)N1CCCC(c2ccccc2CC2(C(N)=O)CCN(Cc3ccccc3)CC2)C1 (stereo not given) | -51
COC(=O)CCN1CC(OCc2cccc(OC)c2)CN(C(=O)C2CCCCC2)CC1=O (stereo not given) | 5
COc1ccc2c(c1)NC1(CCN(C(=O)Nc3cccc(Cl)c3)CC1)c1cccn1-2 | 437
CCC/C=C/c1cc(NC(C)C)ncn1 | 397
O=S(=O)(c1ccc(Cl)s1)N1CCC2(CC1)NCCN=C2NC1CCCC1 | 6
CC(=O)NCC(=O)N1[C@@H]2CC[C@H]1c1ccc(Nc3ncc(C(F)(F)F)c(NC4CCC4)n3)cc12 | -74*
Cc1ccc(Oc2ccc(CNC(=O)c3c(-c4ccncc4)noc3C)cc2)cc1 | -84*
C[C@H]1CN([C@@H](C)CO)C(=O)c2cccc(NS(=O)(=O)c3ccc(F)cc3)c2O[C@H]1CN(C)Cc1ccc(Cl)c(Cl)c1 | -78*
CCOC(=O)c1[nH]c2cc(Cl)cc(Cl)c2c1CCC(=O)O | 1
CCOc1ccc(NC(=O)Cn2c(=O)cc(C(=O)N3CCc4ccccc4C3)c3ccccc32)cc1 | -11
CCCN(c1ccc(F)cc1)c1nc(C(=O)OCC)nc2ccccc12 | -49
Cc1nc2c(c(=O)[nH]1)CCN(Cc1cccn1Cc1ccccc1F)C2 | 15
Cc1cnn(Cc2nc(-c3ccc(NC(=O)c4ccc(F)cc4Cl)cc3)oc2C)c1 | -45
NC(=O)c1cc2c(s1)-c1cc(Cl)ccc1SC2 | -79*
COc1ccc(Nc2nc(-c3nnc(-c4ccc(C)cc4)o3)nc3ccccc23)cc1Cl | 277
CCc1ccc(CN2CCC(c3ccnc(-c4ccncc4)c3)C2)nc1 (stereo not given) | -1
O=C(c1ccco1)N1CCC2(CC1)Nc1cc(F)ccc1-n1cccc12 | 49
CN1CCN(CCC=C2c3ccccc3Sc3ccc(S(=O)(=O)N(C)C)cc32)CC1 | 78
CSc1sc(C(=O)N2CCc3ccccc32)cc1S(=O)(=O)C(C)C | 33
CO[C@@H]1CCN(S(=O)(=O)c2cccs2)[C@H]1Cc1ccccc1 | -67
CCCCNS(=O)(=O)c1ccc(S(=O)(=O)NCc2ccncc2)cc1 | -80*
Cc1cc(C)cc(CN2CCC3(CC(C(=O)NCc4ccco4)=NO3)C2)c1 (stereo not given) | -12
COc1ccc2c(c1)NC1(CCN(C(=O)COc3ccc(F)cc3)CC1)c1cccn1-2 | 59
